# Test results published in PubChem BioAssay.
# Measured potencies and affinities stand elsewhere. Results filed as inconclusive are left out. Values without a mark were called inactive. The rule behind the calls is not given here.
# Assay: general cell-killing toxicity readout – plate reader, dry powder samples, cytotoxicity control for PAX8 inhibitor project, dose response (AID 743021)
# Details: cell line, non-specific cytotoxicity counter-screen; series mostly up to 35 µM; activity change, negative = cytotoxicity: at the top concentration
row,Compound,"activity change, negative = cytotoxicity"
1,O=C(C1CCC1)N1CCCCN2[C@H](CO)[C@H](c3ccc(-c4cccc(F)c4)cc3)[C@H]2C1,-21.1%
2,C[C@H]1CCCCO[C@@H](CN(C)Cc2ccncc2)[C@@H](C)CN([C@@H](C)CO)C(=O)c2cc(NC(=O)Nc3ccc(C(F)(F)F)cc3)ccc2O1,11.8%
3,COc1ccc(NC(=O)Nc2ccc3c(c2)C(=O)N([C@@H](C)CO)C[C@@H](C)[C@@H](CN(C)Cc2ccc(C(F)(F)F)cc2)O3)cc1,47.2% [at 16 µM]
4,O=S(=O)(c1ccccc1F)N1CC[C@@H]2[C@H](CO)Nc3ccc(C4=CCCCC4)cc3[C@@H]21,-8.83%
5,C[C@@H]1CCCCO[C@@H](CN(C)Cc2ccc(C(F)(F)F)cc2)[C@H](C)CN([C@@H](C)CO)C(=O)c2cc(NS(=O)(=O)c3ccc(Cl)cc3)ccc2O1,-4.99%
6,O=c1[nH]c(-c2ccccn2)nc2sc(-c3ccccc3)cc12,30.4%
7,Oc1ccc(C[C@H]2CNC(=S)N2CC2CCCN2C[C@H](Cc2ccc(O)cc2)N2C[C@H](Cc3ccccc3)N(CC3CCCCCC3)C2=S)cc1 (stereo not given in full),-13.8%
8,C[C@H]1CN([C@@H](C)CO)S(=O)(=O)c2ccc(C#Cc3ccncc3)cc2O[C@@H]1CN(C)C(=O)Nc1ccc2c(c1)OCO2,-8.23%
9,Cc1ccc(S(=O)(=O)Nc2ccc3c(c2)C(=O)N([C@H](C)CO)C[C@H](C)[C@@H](CN(C)S(=O)(=O)c2ccc(F)cc2)OCCCC[C@H](C)O3)cc1,-8.14%
10,Cc1ccc(S(=O)(=O)N(C)C[C@@H]2Oc3ccc(NC(=O)Nc4ccc(C(F)(F)F)cc4)cc3CC(=O)N([C@@H](C)CO)C[C@@H]2C)cc1,9.03%
